Test results reported in PubChem BioAssay (NCATS).
Values joined by “and” are separate entries in the source; they are usually repeats but may differ in a detail not shown here. Identical values can stand only once. Records with an inconclusive call do not appear. Where a call stands in place of a potency, no number is given. A number with no mark means an inactive call. Active and inactive are the calls of the source. Calls come from the whole dose curve; as a rule, active = well fitted curve in the direction sought with a large enough effect; inconclusive = small, poorly fitted or top-dose-only effect, or another doubt; inactive = no such curve, though single readings can be large; an effect the other way counts as inactive or inconclusive.

Tests used:
[1] = target: Cellular tumor antigen p53 (Homo sapiens) (UniProt P04637); test: Primary qHTS for small molecule compounds that upregulate eGFP-tagged delta133p53alpha (in N-terminal) cells. (AID 2060322); settings: NCI-H358 eGFP-delta133p53alpha fluorescence, 24 h; activation: hits give high values; note: nearly all actives have a fitted effect of over 75% in size; note: potency is the fitted concentration of half-maximal effect
Chain of Cellular tumor antigen p53 (Homo sapiens) (P04637 whole entry, looked up): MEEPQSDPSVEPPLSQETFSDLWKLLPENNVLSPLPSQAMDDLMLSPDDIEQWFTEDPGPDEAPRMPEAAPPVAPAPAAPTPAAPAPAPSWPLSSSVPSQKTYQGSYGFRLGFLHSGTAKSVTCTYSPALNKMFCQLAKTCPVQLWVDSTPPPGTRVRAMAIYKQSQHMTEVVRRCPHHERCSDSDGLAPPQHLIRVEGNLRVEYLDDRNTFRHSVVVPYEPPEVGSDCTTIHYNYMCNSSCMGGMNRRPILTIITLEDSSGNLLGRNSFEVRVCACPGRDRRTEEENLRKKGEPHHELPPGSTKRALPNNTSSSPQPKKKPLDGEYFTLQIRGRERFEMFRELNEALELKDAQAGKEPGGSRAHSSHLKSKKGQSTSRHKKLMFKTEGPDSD
Outline: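 NCI-H358 cells pre-induced 24 h with 10 ng/ml doxycycline to express N-terminal eGFP-delta133p53alpha, then dosed 24 h at 37C without doxycycline; fixed, Hoechst-stained, GFP intensity by laser scanning cytometry, normalized to DMSO (0%) and 57.5 uM 5-azacytidine (100%).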

[2] = target: Aldehyde dehydrogenase, mitochondrial (Homo sapiens) (UniProt P05091); test: qHTS for Inhibitors of the Aldehyde Dehydrogenase Family (ALDH2) Primary screen (AID 2061308); settings: ALDH2 enzyme inhibition qHTS, 1536-well; series mostly up to 56 µM; note: nearly all actives have a fitted effect of over 55% in size
[3] = target: Retinaldehyde dehydrogenase 3 (Homo sapiens) (UniProt P47895); test: qHTS for Inhibitors of the Aldehyde Dehydrogenase Family (ALDH1A3) Primary screen (AID 2061315); settings: ALDH inhibition qHTS; series mostly up to 56 µM
[4] = BET inhibitor-based combinations targeting novel dependencies in MECOM-rearranged (r) AML: SET-2 cell line (AID 2202231); settings: SET-2 AML cells viability, CellTiter-Glo luminescence, 48 h; viability: hits give low values, concentration not given here; note: nearly all actives have a fitted effect of over 35% in size; note: potency is the fitted concentration of half-maximal effect
Outline: (§1)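 Here, 11-point titrations of each agent were applied to 500 seeded cells and incubated 48 hr; CellTiter-Glo signal, scaled against DMSO and empty wells, was integrated as AUC, then Z-scored within the individual line.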

[5] = BET inhibitor-based combinations targeting novel dependencies in MECOM-rearranged (r) AML: OCI-AML3 cell line (AID 2202232); settings: CellTiter-Glo luminescence, 48 h; Potency: OCI-AML3 viability; series mostly up to 46 µM; note: nearly all actives have a fitted effect of over 35% in size; note: potency is the fitted concentration of half-maximal effect
Outline: as §1

[6] = BET inhibitor-based combinations targeting novel dependencies in MECOM-rearranged (r) AML: MV-4-11 cell line (AID 2202233); settings: MV-4-11 AML viability, CellTiter-Glo luminescence, 48 h; series mostly up to 46 µM; note: nearly all actives have a fitted effect of over 45% in size; note: potency is the fitted concentration of half-maximal effect
Outline: (§2)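 Normalized to DMSO and empty-well controls, the luminescence data from CellTiter-Glo after 48 hr drug exposure were fitted across 11 concentrations. Reported metrics are area under the dose-response curve and its Z-transformed form.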

[7] = BET inhibitor-based combinations targeting novel dependencies in MECOM-rearranged (r) AML: UCSD-AML1 cell line (AID 2202235); settings: UCSD-AML1 AML cells viability, CellTiter-Glo, 48 h; series mostly up to 46 µM; note: nearly all actives have a fitted effect of over 40% in size; note: potency is the fitted concentration of half-maximal effect
Outline: as §2

[8] = BET inhibitor-based combinations targeting novel dependencies in MECOM-rearranged (r) AML: AML-191 cell line (AID 2202236; note: nearly all actives have a fitted effect of over 35% in size; note: potency is the fitted concentration of half-maximal effect); settings: AML-191 viability, CellTiter-Glo luminescence, 48 h; series mostly up to 46 µM
Outline: as §1

[9] = BET inhibitor-based combinations targeting novel dependencies in MECOM-rearranged (r) AML: AML-194 cell line (AID 2202237; note: nearly all actives have a fitted effect of over 40% in size; note: potency is the fitted concentration of half-maximal effect); settings: AML-194 (MECOM-r AML) viability, CellTiter-Glo, 48 h; series mostly up to 46 µM
Outline: as §1

[10] = BET inhibitor-based combinations targeting novel dependencies in MECOM-rearranged (r) AML: HNT-34 cell line (AID 2202234); settings: HNT-34 AML viability, CellTiter-Glo luminescence, 48 h; series mostly up to 46 µM; note: nearly all actives have a fitted effect of over 35% in size
Outline: as §2

Structure (SMILES) | activation [1] | Potency [2] | Potency [3] | viability [4] [%] | Potency [5] | Potency [6] | Potency [7] | Potency [8] | Potency [9] | Potency [10] | Potency [4] | Potency [1]
N[C@@H](Cc1cc(I)c(Oc2cc(I)c(O)c(I)c2)c(I)c1)C(=O)O | -1.69% and -8.29% and -5.67% | inactive | inactive | 108 | inactive | inactive | inactive | inactive | inactive |  |  | 
CC(C)(C)C(=O)Oc1ccc2c(c1)nc(NC(=O)c1cccc([N+](=O)[O-])c1)n2CCCO | 12% | inactive | inactive | 111 | inactive | 2950 nM (active) | inactive |  |  |  |  | 
CN1C(=O)N[C@@H](Cc2c[nH]c3c(Cl)cccc23)C1=O | -25.9% | inactive | inactive | 110 | inactive |  | inactive | inactive | inactive | inactive |  | 
COc1cc(C(=O)N2CCC(N3CCN(C)CC3)CC2)ccc1Nc1ncc2c(n1)N(C)c1ccccc1C(=O)N2C | -6.3% and 0.893% | inactive | inactive |  | 2350 nM (active) | 1480 nM (active) | 4680 nM (active) | 9340 nM (active) | 16600 nM (active) |  | 6610 nM (active) | 
CNC(=O)c1ccc2cc(C3(O)CCn4cncc43)ccc2c1 (configuration not stated) | -1.49% and -0.893% | inactive | inactive | 115 | inactive |  | inactive | inactive | inactive | inactive |  | 
CC(C)c1nn(-c2c(Cl)cccc2Cl)c2nc(Cc3ccc(OCCO)cc3)[nH]c(=O)c12 |  | inactive | inactive |  | 74.2 nM (active) | 41.7 nM (active) | 41.7 nM (active) | 29.5 nM (active) | 46.8 nM (active) |  | 41.7 nM (active) | 68.5 nM (active) and 60.1 nM (active)
